# In the supplement of paper PMC8975748:
# Structures can show the parent of a compound that is named as a salt.
# Test system: Saccharomyces cerevisiae BY4741 SeMeCo community
# Experiment: z-score of subpopulation abundance vs DMSO median, subpopulation auxotrophic for HL; higher = larger share of this subpopulation than in DMSO controls
# Conditions: 10 µM; 24 h; SM minimal medium; subpopulation (auxotrophy): HL
# Protocol: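 Fluorescent four-plasmid SeMeCo (self-establishing metabolically cooperating S. cerevisiae BY4741 community; plasmids pH-mRuby2, pL-mWasabi, pU-eCFP, pM-TagRFP657) was grown 24 h in minimal SM medium with each Selleck FDA-approved drug at 10 µM in 384-well plates. Cells were fixed and imaged by high-content confocal microscopy. For each auxotrophic subpopulation (and the prototroph), a z-score gives the deviation from the DMSO vehicle-control population median.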
row,SMILES,z-score of subpopulation abundance
1,CCCOc1ccc(C(=O)OCCN(CC)CC)cc1N [Proparacaine HCl],-0.68
2,CC/C=C(\C(=O)N[C@@H]1C(=O)N2C(C(=O)OCOC(=O)C(C)(C)C)=C(COC(N)=O)CS[C@H]12)c1csc(N)n1 [Cefcapene Pivoxil Hydrochloride],0.18
3,Fc1ccc([C@@H]2CCNC[C@H]2COc2ccc3c(c2)OCO3)cc1 [Paroxetine mesylate],-0.67
4,COc1ccc(NS(=O)(=O)c2ccc(N)cc2)nn1 [Sulfamethoxypyridazine],-1.05
5,C=CCCCCCCCCC(=O)[O-].C=CCCCCCCCCC(=O)[O-].[Zn+2] [Zinc Undecylenate],-0.05
6,COc1ccc2cc3[n+](cc2c1OC)CCc1cc2c(cc1-3)OCO2 [Berberine chloride],0.31
7,COc1cc([C@@H]2c3cc4c(cc3[C@@H](O[C@@H]3O[C@@H]5CO[C@@H](C)O[C@H]5[C@H](O)[C@H]3O)[C@H]3COC(=O)[C@H]23)OCO4)cc(OC)c1O [Etoposide],0.84
8,C[N+](C)(C)CCOC(=O)CCC(=O)OCC[N+](C)(C)C [Succinylcholine Chloride Dihydrate],-0.8
9,Nc1cc(C(Cl)=C(Cl)Cl)c(S(N)(=O)=O)cc1S(N)(=O)=O [Clorsulon],0.48
10,CCN1CCN(c2cc3c(cc2F)c(=O)c(C(=O)O)cn3C2CC2)CC1 [Enrofloxacin],-0.47
11,O=c1ccn(C2CC(O)C(CO)O2)c(=O)[nH]1 (stereo not given) [2-deoxyuridine],1.21
12,CCOC(=O)C1=C(C)NC(C)=C(C(=O)OC)C1c1cccc([N+](=O)[O-])c1 (stereo not given) [Nitrendipine],-0.8
13,CCCN(CCC)CCc1cccc2c1CC(=O)N2 [Ropinirole HCl],0.65
14,CCCCCC(=O)O[C@]1(C(C)=O)CC[C@H]2[C@@H]3CCC4=CC(=O)CC[C@]4(C)[C@H]3CC[C@@]21C [Hydroxyprogesterone caproate],1.2
15,C#C[C@]1(O)CC[C@H]2[C@@H]3CCc4cc(O)ccc4[C@H]3CC[C@@]21C [Ethinyl Estradiol],-0.69
16,CC(=O)OCC1=C(C(=O)O)N2C(=O)[C@@H](NC(=O)Cc3cccs3)[C@H]2SC1 [Cephalothin],-0.42
17,CN[C@@H]1[C@@H](O)[C@@H](O[C@@H]2[C@@H](O)[C@H](O[C@H]3OC(CN)=CC[C@H]3N)[C@@H](N)C[C@H]2N)OC[C@]1(C)O [Sisomicin sulfate],0.51
18,CO/N=C(\C(=O)N[C@@H]1C(=O)N2C(C(=O)OC(C)OC(C)=O)=C(COC(N)=O)CS[C@H]12)c1ccco1 (stereo not given in full) [Cefuroxime axetil],-0.54
19,Cc1cc(O)c(C(=O)N[C@@H](C(=O)N[C@@H]2C(=O)N3C(C(=O)O)=C(CSc4nnnn4C)CS[C@H]23)c2ccc(O)cc2)cn1 [Cefpiramide sodium],0.18
20,Cc1c(C(N)=O)cc([N+](=O)[O-])cc1[N+](=O)[O-] [Dinitolmide],-0.36

row,SMILES,z-score of subpopulation abundance
1,CN1CC(=O)N2[C@H](c3ccc4c(c3)OCO4)c3[nH]c4ccccc4c3C[C@@H]2C1=O [Tadalafil],1.24
2,CN1C(C(=O)Nc2ccccn2)=C(O)c2ccccc2S1(=O)=O [Piroxicam],-0.37
3,COCCOC(=O)C1=C(C)NC(C)=C(C(=O)OC(C)C)C1c1cccc([N+](=O)[O-])c1 (stereo not given) [Nimodipine],-0.61
4,NC(=NCCCCCCN=C(N)N=C(N)Nc1ccc(Cl)cc1)N=C(N)Nc1ccc(Cl)cc1 [Chlorhexidine?2HCl],2.14
5,COc1ccc(Cl)cc1C(=O)NCCc1ccc(S(=O)(=O)NC(=O)NC2CCCCC2)cc1 [Glyburide (Glibenclamide)],1.09
6,O=c1cc(-c2ccc(O)c(O)c2)oc2cc(O)cc(O)c12 [Luteolin],0.22
7,NC12CC3CC(CC(C3)C1)C2 [Amantadine HCl],-0.19
8,CCOc1ccc2nc3cc(N)ccc3c(N)c2c1 [Ethacridine lactate monohydrate],3.54
9,COc1cc2c(cc1OC)C(=O)C(CC1CCN(Cc3ccccc3)CC1)C2 (stereo not given) [Donepezil],0.47
10,Nc1nc2[nH]cc(CCc3ccc(C(=O)N[C@@H](CCC(=O)O)C(=O)O)cc3)c2c(=O)[nH]1 [Pemetrexed Disodium Hydrate],5.03
11,Cc1ncc([N+](=O)[O-])n1C [Dimetridazole],-0.32
12,C=CCc1ccc(O)c(-c2ccc(O)c(CC=C)c2)c1 [Honokiol],-0.44
13,Clc1ccc(C(Cn2ccnc2)OCc2csc3c(Cl)cccc23)c(Cl)c1 (stereo not given) [Sertaconazole nitrate],16.1
14,C[C@@H](O)[C@H]1C(=O)N2C(C(=O)O)=C(SCCNC=N)C[C@H]12 [Imipenem],-0.18
15,CCC1=C(C)CN(C(=O)NCCc2ccc(S(=O)(=O)NC(=O)N[C@H]3CC[C@H](C)CC3)cc2)C1=O [Glimepiride],0.01
16,COc1ccc2c3c1O[C@H]1C[C@@H](O)C=C[C@@]31CCN(C)C2 [Galanthamine],0.83
17,Cc1cccc(C)c1NC(=O)C1CCCCN1C (stereo not given) [Mepivacaine HCl],-0.96
18,CC(=O)N1CCN(c2ccc(OCC3COC(Cn4ccnc4)(c4ccc(Cl)cc4Cl)O3)cc2)CC1 (stereo not given) [Ketoconazole],-0.6
19,CN(C)[C@@H]1C(=O)C(C(N)=O)=C(O)[C@@]2(O)C(=O)C3=C(O)c4c(O)ccc(Cl)c4[C@@H](O)[C@H]3C[C@@H]12 [Demeclocycline HCl],0.01
20,O=C(c1ccccc1)c1ccc2n1CCC2C(=O)O (stereo not given) [Ketorolac tromethamine salt],-0.19
